# According to PubChem BioAssay AID1159580 (chemical genetic matrix, 2015):
# Among all 5,500 compounds or so, about 2,000 (36%) were called active. Not shown: some 18% with an inconclusive outcome. The list shows a part of the results. A number with no mark means an inactive call. Cut-off read from the data, not from the text of the source: active = normalized growth mostly below about 0.91 (no sharp cut-off); inconclusive = no clear call, values can overlap the other calls; inactive = mostly above about 0.92.
# Experiment: chemical genetic growth profiling, strain panel (AID 1159580);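 note: tested at 20 µM; growth read once vehicle control cultures reached saturation at 30 °C; 1 = growth at the plate median or of vehicle wells; lower values mean less growth of the strain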
# Settings: growth OD
structure (smiles),measurement,setting,value
CCN(CC)C(C)CN1c2ccccc2Sc2ccccc21 (configuration not stated),normalized growth,"S. cerevisiae deletion strains, locus YJR075W, strain HOC1, hits give low values",0.937
same,normalized growth,"S. cerevisiae deletion strains, locus YKL009W, strain mrt4, hits give low values",0.888
same,normalized growth,"S. cerevisiae deletion strains, locus YKL068W, hits give low values",0.965
same,normalized growth,"S. cerevisiae deletion strains, locus YKL085W, strain MDH1 (second series), hits give low values",0.972
same,normalized growth,"S. cerevisiae deletion strains, locus YKL085W, strain MDH1, hits give low values",0.972
same,normalized growth,"S. cerevisiae deletion strains, locus YKL160W, strain elf1, hits give low values",0.907
same,normalized growth,"S. cerevisiae deletion strains, locus YKL190W, strain CNB1, hits give low values",0.985
same,normalized growth,"S. cerevisiae deletion strains, locus YKR001C, strain vps1, hits give low values",1.02
same,normalized growth,"S. cerevisiae deletion strains, locus YKR026C, strain gcn3, hits give low values",1.01
same,normalized growth,"S. cerevisiae deletion strains, locus YKR091W, strain srl3, hits give low values",0.986
same,normalized growth,"S. cerevisiae deletion strains, locus YLL001W, strain dnm1, hits give low values",0.911
same,normalized growth,"S. cerevisiae deletion strains, locus YLL026W, hits give low values",0.962
same,normalized growth,"S. cerevisiae deletion strains, locus YLL041C, strain sdh2, hits give low values",0.981
same,normalized growth,"S. cerevisiae deletion strains, locus YLR027C, strain aat2, hits give low values",0.961
same,normalized growth,"S. cerevisiae deletion strains, locus YLR039C, strain RIC1, hits give low values",1.1
same,normalized growth,"S. cerevisiae deletion strains, locus YLR058C, strain SHM2, hits give low values",0.963
same,normalized growth,"S. cerevisiae deletion strains, locus YLR102C, strain apc9, hits give low values",0.965
same,normalized growth,"S. cerevisiae deletion strains, locus YLR113W, strain HOG1, hits give low values",1.08
same,normalized growth,"S. cerevisiae deletion strains, locus YLR221C, strain rsa3, hits give low values",0.949
same,normalized growth,"S. cerevisiae deletion strains, locus YLR258W, strain gsy2, hits give low values",0.922
same,normalized growth,"S. cerevisiae deletion strains, locus YLR262C, strain YPT6 (second series), hits give low values",1.05
same,normalized growth,"S. cerevisiae deletion strains, locus YLR262C, strain YPT6, hits give low values",1.17
same,normalized growth,"S. cerevisiae deletion strains, locus YLR268W, strain sec22, hits give low values",0.924
same,normalized growth,"S. cerevisiae deletion strains, locus YLR320W, strain mms22, hits give low values",0.875 (active)
same,normalized growth,"S. cerevisiae deletion strains, locus YLR330W, strain CHS5, hits give low values",0.975
same,normalized growth,"S. cerevisiae deletion strains, locus YLR342W, strain FKS1 (second series), hits give low values",0.895
same,normalized growth,"S. cerevisiae deletion strains, locus YLR342W, strain FKS1, hits give low values",0.879 (active)
same,normalized growth,"S. cerevisiae deletion strains, locus YLR357W, strain rsc2, hits give low values",1.01
same,normalized growth,"S. cerevisiae deletion strains, locus YLR370C, strain arc18, hits give low values",0.952
same,normalized growth,"S. cerevisiae deletion strains, locus YLR371W, strain rom2, hits give low values",0.955
same,normalized growth,"S. cerevisiae deletion strains, locus YLR384C, strain iki3, hits give low values",1
same,normalized growth,"S. cerevisiae deletion strains, locus YLR418C, strain cdc73, hits give low values",0.844
same,normalized growth,"S. cerevisiae deletion strains, locus YML016C, strain PPZ1, hits give low values",0.985
same,normalized growth,"S. cerevisiae deletion strains, locus YML032C, strain rad52, hits give low values",0.951
same,normalized growth,"S. cerevisiae deletion strains, locus YML120C, strain ndi1, hits give low values",1
same,normalized growth,"S. cerevisiae deletion strains, locus YML124C, strain tub3, hits give low values",0.964
same,normalized growth,"S. cerevisiae deletion strains, locus YMR058W, strain fet3, hits give low values",0.933
same,normalized growth,"S. cerevisiae deletion strains, locus YMR078C, strain ctf18, hits give low values",0.959
same,normalized growth,"S. cerevisiae deletion strains, locus YMR125W, strain sto1, hits give low values",1
same,normalized growth,"S. cerevisiae deletion strains, locus YMR129W, hits give low values",0.995
same,normalized growth,"S. cerevisiae deletion strains, locus YMR205C, strain PFK2, hits give low values",0.912
same,normalized growth,"S. cerevisiae deletion strains, locus YMR223W, strain ubp8, hits give low values",0.944
same,normalized growth,"S. cerevisiae deletion strains, locus YMR231W, strain pep5, hits give low values",1.01
same,normalized growth,"S. cerevisiae deletion strains, locus YMR263W, strain SAP30, hits give low values",0.952
same,normalized growth,"S. cerevisiae deletion strains, locus YMR307W, strain GAS1, hits give low values",0.902
same,normalized growth,"S. cerevisiae deletion strains, locus YNL067W, strain RPL9B, hits give low values",0.91
same,normalized growth,"S. cerevisiae deletion strains, locus YNL071W, strain lat1, hits give low values",0.99
same,normalized growth,"S. cerevisiae deletion strains, locus YNL128W, strain TEP1, hits give low values",0.987
same,normalized growth,"S. cerevisiae deletion strains, locus YNL153C, strain GIM3, hits give low values",0.963
same,normalized growth,"S. cerevisiae deletion strains, locus YNL183C, strain NPR1, hits give low values",0.961
same,normalized growth,"S. cerevisiae deletion strains, locus YNL209W, strain ssb2, hits give low values",0.891 (active)
same,normalized growth,"S. cerevisiae deletion strains, locus YNL233W, strain BNI4, hits give low values",0.948
same,normalized growth,"S. cerevisiae deletion strains, locus YNL248C, strain rpa49, hits give low values",0.954
same,normalized growth,"S. cerevisiae deletion strains, locus YNL250W, strain rad50, hits give low values",0.98
same,normalized growth,"S. cerevisiae deletion strains, locus YNL271C, strain bni1, hits give low values",0.971
same,normalized growth,"S. cerevisiae deletion strains, locus YNL298W, strain CLA4, hits give low values",0.959
same,normalized growth,"S. cerevisiae deletion strains, locus YNL307C, strain MCK1, hits give low values",0.89 (active)
same,normalized growth,"S. cerevisiae deletion strains, locus YNL322C, strain KRE1 (second series), hits give low values",0.96
same,normalized growth,"S. cerevisiae deletion strains, locus YNL322C, strain KRE1, hits give low values",0.986
same,normalized growth,"S. cerevisiae deletion strains, locus YNR049C, strain mso1, hits give low values",0.985
same,normalized growth,"S. cerevisiae deletion strains, locus YNR052C, strain pop2, hits give low values",0.967
same,normalized growth,"S. cerevisiae deletion strains, locus YOL006C, strain TOP1, hits give low values",0.458 (active)
same,normalized growth,"S. cerevisiae deletion strains, locus YOL012C, strain htz1",1
same,normalized growth,"S. cerevisiae deletion strains, locus YOL147C, strain pex11, hits give low values",0.961
same,normalized growth,"S. cerevisiae deletion strains, locus YOR001W, strain rrp6, hits give low values",0.97
same,normalized growth,"S. cerevisiae deletion strains, locus YOR061W, strain CKA2, hits give low values",0.988
same,normalized growth,"S. cerevisiae deletion strains, locus YOR069W, strain VPS5, hits give low values",0.985
same,normalized growth,"S. cerevisiae deletion strains, locus YOR070C, strain gyp1, hits give low values",0.933
same,normalized growth,"S. cerevisiae deletion strains, locus YOR080W, strain dia2, hits give low values",1
same,normalized growth,"S. cerevisiae deletion strains, locus YOR083W, strain WHI5, hits give low values",0.841 (active)
same,normalized growth,"S. cerevisiae deletion strains, locus YOR106W, strain vam3, hits give low values",0.803 (active)
same,normalized growth,"S. cerevisiae deletion strains, locus YOR136W, strain idh2, hits give low values",0.965
same,normalized growth,"S. cerevisiae deletion strains, locus YOR144C, strain elg1, hits give low values",0.955
same,normalized growth,"S. cerevisiae deletion strains, locus YOR184W, strain ser1, hits give low values",0.94
same,normalized growth,"S. cerevisiae deletion strains, locus YOR231W, strain MKK1, hits give low values",1.04
same,normalized growth,"S. cerevisiae deletion strains, locus YOR265W, strain rbl2, hits give low values",0.986
same,normalized growth,"S. cerevisiae deletion strains, locus YOR270C, strain vph1, hits give low values",0.67 (active)
same,normalized growth,"S. cerevisiae deletion strains, locus YOR290C, strain snf2, hits give low values",0.89
same,normalized growth,"S. cerevisiae deletion strains, locus YOR316C, strain cot1, hits give low values",0.942
same,normalized growth,"S. cerevisiae deletion strains, locus YPL051W, strain arl3, hits give low values",0.831 (active)
same,normalized growth,"S. cerevisiae deletion strains, locus YPL055C, strain LGE1, hits give low values",0.89
same,normalized growth,"S. cerevisiae deletion strains, locus YPL078C, strain atp4, hits give low values",0.87 (active)
same,normalized growth,"S. cerevisiae deletion strains, locus YPL106C, strain sse1, hits give low values",0.927
same,normalized growth,"S. cerevisiae deletion strains, locus YPL240C, strain hsp82, hits give low values",0.977
same,normalized growth,"S. cerevisiae deletion strains, locus YPL241C, strain CIN2, hits give low values",0.996
same,normalized growth,"S. cerevisiae deletion strains, locus YPL256C, strain CLN2, hits give low values",1.05
same,normalized growth,"S. cerevisiae deletion strains, locus YPR119W, strain clb2, hits give low values",0.954
same,normalized growth,"S. cerevisiae deletion strains, locus YPR141C, strain kar3, hits give low values",0.957
same,normalized growth,"S. cerevisiae deletion strains, locus YPR163C, strain tif3, hits give low values",0.949
same,normalized growth,"S. cerevisiae deletion strains, locus YPR167C, strain met16, hits give low values",0.936
same,normalized growth,"S. cerevisiae deletion strains, strain wtn01, hits give low values",0.957
same,normalized growth,"S. cerevisiae strains, strain wild type, hits give low values",1
